In paper PMC7862700, “An all-to-all approach to the identification of sequence-specific readers for epigenetic DNA modifications on cytosine”:

Assays:
Assay in all cases: DAPPL (digital affinity profiling via proximity ligation, sequencing); 10 mM Tris-HCl pH 7.5, 50 mM NaCl, 1 mM DTT, 4% glycerol, room temperature, 30 min; GST-TFs on glutathione beads, 16-mer random dsDNA library, 0.1% formaldehyde crosslink after washing; high values mean tight binding
[1] = biological target: T1, EHF (Homo sapiens, UniProt Q9NZC4 1-300); conditions: protein: recombinant; tags: N-terminal GST; dsDNA, one strand shown
T1 sequence: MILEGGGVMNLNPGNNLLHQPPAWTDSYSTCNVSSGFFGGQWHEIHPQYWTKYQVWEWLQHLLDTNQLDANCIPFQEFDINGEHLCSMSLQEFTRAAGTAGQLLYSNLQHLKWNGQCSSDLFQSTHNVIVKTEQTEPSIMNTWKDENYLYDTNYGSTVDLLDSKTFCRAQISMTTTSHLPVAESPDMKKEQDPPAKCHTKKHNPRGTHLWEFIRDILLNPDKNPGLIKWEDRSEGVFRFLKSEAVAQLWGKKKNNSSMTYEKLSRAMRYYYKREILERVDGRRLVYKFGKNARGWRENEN
Procedure, shortened: (§1)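 Pools were built from human transcription factors expressed in yeast as GST fusions, captured on glutathione beads and DNA-barcoded, along with a tag-only sample. Incubation with 200 nmole of a 16-mer random double-stranded DNA library lasted 30 min at room temperature in Tris/NaCl/DTT/glycerol buffer, and was followed by washing, 0.1% formaldehyde crosslinking, proximity ligation, PCR amplification and Illumina NextSeq500 sequencing. Binding signal is the quotient of each hexamer's read frequency for a factor and its frequency for the tag-only sample.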

[2] = biological target: T2, ELK3 (Homo sapiens, UniProt P41970 1-407); conditions: protein: recombinant; tags: N-terminal GST; dsDNA, one strand shown
T2 sequence: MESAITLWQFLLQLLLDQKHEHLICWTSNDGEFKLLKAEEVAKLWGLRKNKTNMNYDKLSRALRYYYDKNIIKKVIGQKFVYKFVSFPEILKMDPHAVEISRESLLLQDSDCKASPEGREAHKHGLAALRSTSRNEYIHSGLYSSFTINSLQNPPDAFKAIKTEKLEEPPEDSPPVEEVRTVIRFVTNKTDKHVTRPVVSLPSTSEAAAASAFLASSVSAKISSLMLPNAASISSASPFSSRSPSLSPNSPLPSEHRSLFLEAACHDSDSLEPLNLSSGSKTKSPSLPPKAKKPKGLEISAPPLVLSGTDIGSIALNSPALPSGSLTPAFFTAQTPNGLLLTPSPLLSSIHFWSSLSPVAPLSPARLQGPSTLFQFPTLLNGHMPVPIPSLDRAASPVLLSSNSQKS
Procedure, shortened: as §1

[3] = biological target: HSF1 (Homo sapiens, UniProt Q00613 1-529); conditions: protein: recombinant; tags: N-terminal GST; chain copies: 3; dsDNA, one strand shown
Sequence of HSF1 (Q00613 whole entry): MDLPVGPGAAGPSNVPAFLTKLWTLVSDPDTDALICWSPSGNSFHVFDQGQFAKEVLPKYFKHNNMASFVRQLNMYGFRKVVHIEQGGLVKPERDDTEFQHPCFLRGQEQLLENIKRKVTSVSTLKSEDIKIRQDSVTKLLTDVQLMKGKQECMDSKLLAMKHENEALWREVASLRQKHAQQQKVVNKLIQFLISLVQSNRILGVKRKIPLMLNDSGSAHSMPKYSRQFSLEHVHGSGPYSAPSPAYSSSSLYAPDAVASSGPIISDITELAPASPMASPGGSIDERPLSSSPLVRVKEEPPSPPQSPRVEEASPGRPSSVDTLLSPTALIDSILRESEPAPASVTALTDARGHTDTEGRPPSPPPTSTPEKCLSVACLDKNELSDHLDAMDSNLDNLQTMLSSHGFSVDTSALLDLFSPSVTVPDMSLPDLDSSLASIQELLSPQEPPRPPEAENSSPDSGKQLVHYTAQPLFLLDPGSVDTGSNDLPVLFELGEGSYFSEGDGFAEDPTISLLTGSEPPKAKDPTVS
Procedure, shortened: as §1

[4] = biological target: ELF4 (Homo sapiens, UniProt Q99607 1-663); conditions: protein: recombinant; tags: N-terminal GST; dsDNA, one strand shown
Sequence of ELF4 (Q99607 whole entry): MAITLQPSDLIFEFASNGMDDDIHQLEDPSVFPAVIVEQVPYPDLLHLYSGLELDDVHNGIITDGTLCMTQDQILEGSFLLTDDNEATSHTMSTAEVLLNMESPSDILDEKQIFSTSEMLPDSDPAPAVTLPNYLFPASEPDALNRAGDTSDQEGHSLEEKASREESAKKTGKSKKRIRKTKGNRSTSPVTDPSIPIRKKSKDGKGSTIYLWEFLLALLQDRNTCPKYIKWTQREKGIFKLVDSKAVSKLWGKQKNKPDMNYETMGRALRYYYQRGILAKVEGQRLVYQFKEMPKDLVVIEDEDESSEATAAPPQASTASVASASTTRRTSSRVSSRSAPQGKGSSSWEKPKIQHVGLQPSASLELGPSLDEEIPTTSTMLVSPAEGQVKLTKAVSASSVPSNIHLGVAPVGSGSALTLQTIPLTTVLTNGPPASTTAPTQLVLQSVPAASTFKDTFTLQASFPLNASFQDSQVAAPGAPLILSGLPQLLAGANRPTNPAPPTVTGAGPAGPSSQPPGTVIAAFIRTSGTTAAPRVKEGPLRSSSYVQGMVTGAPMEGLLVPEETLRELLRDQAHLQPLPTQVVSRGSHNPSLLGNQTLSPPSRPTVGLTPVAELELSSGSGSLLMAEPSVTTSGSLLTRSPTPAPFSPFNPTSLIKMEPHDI
Procedure, shortened: as §1

[5] = biological target: T3, ELK4 (Homo sapiens, UniProt P28324-2 1-405); conditions: protein: recombinant; tags: N-terminal GST; dsDNA, one strand shown
T3 sequence: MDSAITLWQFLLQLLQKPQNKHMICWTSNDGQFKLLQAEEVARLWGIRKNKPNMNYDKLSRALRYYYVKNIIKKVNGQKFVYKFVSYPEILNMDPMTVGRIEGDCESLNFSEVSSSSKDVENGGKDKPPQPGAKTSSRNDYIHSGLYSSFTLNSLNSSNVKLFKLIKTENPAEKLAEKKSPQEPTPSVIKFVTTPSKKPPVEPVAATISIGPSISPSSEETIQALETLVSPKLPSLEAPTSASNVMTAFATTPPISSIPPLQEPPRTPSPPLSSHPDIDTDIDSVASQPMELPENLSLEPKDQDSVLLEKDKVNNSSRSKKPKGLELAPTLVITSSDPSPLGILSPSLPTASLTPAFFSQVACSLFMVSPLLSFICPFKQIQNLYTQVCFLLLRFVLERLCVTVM
Procedure, shortened: as §1

[6] = biological target: T4, ELF3 (Homo sapiens, UniProt P78545 1-371); conditions: protein: recombinant; tags: N-terminal GST; dsDNA, one strand shown
T4 sequence: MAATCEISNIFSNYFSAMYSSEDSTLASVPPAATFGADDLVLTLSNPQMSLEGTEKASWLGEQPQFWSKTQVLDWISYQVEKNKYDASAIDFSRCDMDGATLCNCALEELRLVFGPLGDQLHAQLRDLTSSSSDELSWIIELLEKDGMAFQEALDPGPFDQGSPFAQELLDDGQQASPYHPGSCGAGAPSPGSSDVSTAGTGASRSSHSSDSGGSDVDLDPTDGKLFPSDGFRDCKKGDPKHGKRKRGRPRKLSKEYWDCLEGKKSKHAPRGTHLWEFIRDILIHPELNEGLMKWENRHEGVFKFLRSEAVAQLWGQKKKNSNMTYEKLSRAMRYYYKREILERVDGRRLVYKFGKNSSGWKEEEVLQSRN
Procedure, shortened: as §1

[7] = biological target: CRX (Homo sapiens, UniProt O43186 1-299); conditions: protein: recombinant; tags: N-terminal GST; dsDNA, one strand shown
Sequence of CRX (O43186 whole entry): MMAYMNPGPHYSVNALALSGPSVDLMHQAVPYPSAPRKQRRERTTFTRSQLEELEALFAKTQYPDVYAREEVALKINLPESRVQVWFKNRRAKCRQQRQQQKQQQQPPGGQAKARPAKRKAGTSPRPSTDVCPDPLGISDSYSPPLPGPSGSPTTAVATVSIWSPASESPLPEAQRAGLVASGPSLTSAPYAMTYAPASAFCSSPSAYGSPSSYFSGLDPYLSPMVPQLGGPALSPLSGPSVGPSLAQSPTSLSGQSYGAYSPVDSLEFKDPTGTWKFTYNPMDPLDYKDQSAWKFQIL
Procedure, shortened: as §1

[8] = biological target: T5, ERF (Homo sapiens, UniProt P50548 1-548); conditions: protein: recombinant; tags: N-terminal GST; dsDNA, one strand shown
T5 sequence: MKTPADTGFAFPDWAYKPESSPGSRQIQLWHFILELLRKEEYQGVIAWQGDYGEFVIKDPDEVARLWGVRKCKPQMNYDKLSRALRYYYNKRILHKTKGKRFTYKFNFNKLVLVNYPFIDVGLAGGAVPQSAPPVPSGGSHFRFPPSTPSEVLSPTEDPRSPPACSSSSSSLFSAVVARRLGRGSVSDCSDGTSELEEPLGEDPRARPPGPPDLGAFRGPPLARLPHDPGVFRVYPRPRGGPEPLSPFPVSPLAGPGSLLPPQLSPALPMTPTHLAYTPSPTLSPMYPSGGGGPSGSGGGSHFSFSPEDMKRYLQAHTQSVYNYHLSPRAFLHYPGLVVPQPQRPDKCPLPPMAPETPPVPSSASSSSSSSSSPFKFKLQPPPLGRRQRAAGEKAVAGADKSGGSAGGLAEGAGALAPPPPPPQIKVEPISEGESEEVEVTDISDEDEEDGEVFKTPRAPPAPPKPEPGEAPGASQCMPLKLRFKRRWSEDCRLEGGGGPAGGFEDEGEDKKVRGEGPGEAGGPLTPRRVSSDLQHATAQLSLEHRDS
Procedure, shortened: as §1

[9] = biological target: T6, ETV3L (Homo sapiens, UniProt Q6ZN32 1-361); conditions: protein: recombinant; tags: N-terminal GST; dsDNA, one strand shown
T6 sequence: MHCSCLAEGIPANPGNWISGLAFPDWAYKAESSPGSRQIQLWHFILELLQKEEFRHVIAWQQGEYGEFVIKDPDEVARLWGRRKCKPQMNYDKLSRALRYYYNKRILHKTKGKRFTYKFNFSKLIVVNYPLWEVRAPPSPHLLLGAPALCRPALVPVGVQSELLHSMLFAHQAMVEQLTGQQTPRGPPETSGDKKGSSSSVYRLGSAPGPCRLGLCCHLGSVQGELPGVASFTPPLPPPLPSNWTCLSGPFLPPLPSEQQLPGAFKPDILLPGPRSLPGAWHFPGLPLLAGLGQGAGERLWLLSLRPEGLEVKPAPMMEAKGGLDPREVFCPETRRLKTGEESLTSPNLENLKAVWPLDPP
Procedure, shortened: as §1

[10] = biological target: T7, ETV3 (Homo sapiens, UniProt P41162-2 1-143); conditions: protein: recombinant; tags: N-terminal GST; dsDNA, one strand shown
T7 sequence: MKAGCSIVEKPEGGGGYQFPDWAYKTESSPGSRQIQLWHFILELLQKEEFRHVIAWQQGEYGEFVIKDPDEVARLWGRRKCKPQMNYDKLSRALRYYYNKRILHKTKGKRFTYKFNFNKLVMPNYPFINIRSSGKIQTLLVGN
Procedure, shortened: as §1

[11] = biological target: T8, ETV2 (Homo sapiens, UniProt O00321 1-342); conditions: protein: recombinant; tags: N-terminal GST; dsDNA, one strand shown
T8 sequence: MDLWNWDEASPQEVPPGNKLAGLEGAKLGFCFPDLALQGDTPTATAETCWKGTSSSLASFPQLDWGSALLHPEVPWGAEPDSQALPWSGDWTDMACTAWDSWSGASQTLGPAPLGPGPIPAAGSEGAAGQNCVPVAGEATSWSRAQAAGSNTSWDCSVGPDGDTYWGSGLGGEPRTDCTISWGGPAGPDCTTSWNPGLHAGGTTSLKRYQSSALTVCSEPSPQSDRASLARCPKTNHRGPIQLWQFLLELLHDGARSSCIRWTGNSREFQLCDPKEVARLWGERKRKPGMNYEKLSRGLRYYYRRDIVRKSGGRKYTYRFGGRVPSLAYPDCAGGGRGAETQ
Procedure, shortened: as §1

[12] = biological target: T9, SPDEF (Homo sapiens, UniProt O95238 1-335); conditions: protein: recombinant; tags: N-terminal GST; dsDNA, one strand shown
T9 sequence: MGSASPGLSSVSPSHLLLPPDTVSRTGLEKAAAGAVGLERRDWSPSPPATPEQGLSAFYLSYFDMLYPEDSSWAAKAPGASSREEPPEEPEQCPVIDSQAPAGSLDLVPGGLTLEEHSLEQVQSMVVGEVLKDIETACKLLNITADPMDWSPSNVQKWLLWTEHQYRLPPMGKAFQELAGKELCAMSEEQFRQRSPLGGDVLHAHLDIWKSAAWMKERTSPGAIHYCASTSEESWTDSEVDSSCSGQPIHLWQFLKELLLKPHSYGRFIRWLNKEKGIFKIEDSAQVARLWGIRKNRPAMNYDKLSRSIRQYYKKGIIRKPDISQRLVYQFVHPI
Procedure, shortened: as §1

Sequence | binding signal [1] | binding signal [2] | binding signal [3] | binding signal [4] | binding signal [5] | binding signal [6] | binding signal [7] | binding signal [8] | binding signal [9] | binding signal [10] | binding signal [11] | binding signal [12]
CCAGCT | 1.06 fold enrichment (6-mer frequency, TF over GST control) | 1.02 fold enrichment (6-mer frequency, TF over GST control) | 1.03 fold enrichment (6-mer frequency, TF over GST control) | 1.02 fold enrichment (6-mer frequency, TF over GST control) | 1.14 fold enrichment (6-mer frequency, TF over GST control) | 1.04 fold enrichment (6-mer frequency, TF over GST control) | 1.1 fold enrichment (6-mer frequency, TF over GST control) | 1.01 fold enrichment (6-mer frequency, TF over GST control) | 1.03 fold enrichment (6-mer frequency, TF over GST control) | 1 fold enrichment (6-mer frequency, TF over GST control) | – | –
CGTCGA | – | – | 1.06 fold enrichment (6-mer frequency, TF over GST control) | – | – | – | – | – | – | – | 1.01 fold enrichment (6-mer frequency, TF over GST control) | 1.02 fold enrichment (6-mer frequency, TF over GST control)
